Screening results (PubChem)
IL1B NFkB pot: enhances IL-1B driven NFkB nuclear translocation; HUVEC IL-1B NFkB p65 nuclear translocation imaging; activation, % at 2 µM; actives 0.3% (n = 94,000);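 active = activation above 40%, about the mean plus 3 SD, also judged a hit on visual image review; inconclusive = activation above 40% but not a hit on visual review; inactive = activation not above 40% and no visual hit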;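 note: percent activation is computed from the nuclear over cytoplasmic p65 intensity ratio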
IL1B NFkB inh: blocks IL-1B driven NFkB nuclear translocation in HUVEC cells | HUVEC IL-1B NFkB p65 nuclear translocation imaging | actives 0.43% (n = 94,000) | inhibition, % at 2 µM;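 active = inhibition above about 30% together with a positive call from visual inspection of the well image, limit read from the data; inconclusive = inhibition above a set limit but visual check negative; inactive = inhibition not above a set limit, visual check negative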;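 note: nuclear over cytoplasmic p65 intensity ratio measured by imaging; 0% = IL-1B stimulated DMSO wells and 100% = unstimulated DMSO wells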
IL1B cytotox: HUVEC cytotoxicity counter-screen, IL-1B stimulated; cell count reduction, % at 2 µM; HUVEC cell count loss, Hoechst imaging; AID 845; actives 0.41% (n = 94,000);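 active = cell count reduction more than 3 SD above the screen-wide mean, cut at about 70% in these data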;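 note: normalized per plate to untreated control cells as the no-loss baseline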
sEH activator: soluble epoxide hydrolase (human) activation; purified human sEH enzymatic activity, activator screen; actives 0.04% (n = 91,000); P34913; activation, % at 2 µM; in the data active = activation above about 37%
Target sequence (P34913 whole entry, looked up): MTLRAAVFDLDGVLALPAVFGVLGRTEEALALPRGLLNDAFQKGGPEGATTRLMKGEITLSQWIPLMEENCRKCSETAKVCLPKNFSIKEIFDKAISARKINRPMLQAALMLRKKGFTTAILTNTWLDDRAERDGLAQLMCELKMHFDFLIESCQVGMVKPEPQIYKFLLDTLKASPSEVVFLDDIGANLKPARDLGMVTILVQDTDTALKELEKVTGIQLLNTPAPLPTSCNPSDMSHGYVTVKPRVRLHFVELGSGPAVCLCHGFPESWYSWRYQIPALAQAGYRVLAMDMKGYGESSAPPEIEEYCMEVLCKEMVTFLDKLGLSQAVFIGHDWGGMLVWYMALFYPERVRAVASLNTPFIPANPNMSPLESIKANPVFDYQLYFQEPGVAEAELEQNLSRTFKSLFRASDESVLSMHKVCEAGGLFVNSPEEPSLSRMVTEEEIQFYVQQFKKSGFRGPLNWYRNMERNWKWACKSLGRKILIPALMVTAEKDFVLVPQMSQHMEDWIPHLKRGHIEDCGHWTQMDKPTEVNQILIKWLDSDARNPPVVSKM
sEH inhibitor: inhibitors of human soluble epoxide hydrolase; recombinant human sEH enzymatic activity assay; inhibition, % at 2 µM; actives 0.34% (n = 91,000); AID 707; in the data active = inhibition above about 80%
* hit, by the source's call; ? = inconclusive; . = no result shown. A selection: hits, their analogues and other compounds. The true share with any hit is near 1.1%.

SMILES	IL1B NFkB pot	IL1B NFkB inh	IL1B cytotox	sEH activator	sEH inhibitor
CN(CC(=O)Nc1sccc1C#N)C1CCCCC1	8.7	-8.7	-9.0	-3.0	1.4
O=C(Cn1nnc(-c2cccs2)n1)N1c2ccccc2Sc2ccc(C(F)(F)F)cc21	-8.0	8.0	4.0	-0.9	1.3
OCCSc1ncnc2c1oc1ccccc12	-32.0	32.0*	-10.3	-2.5	2.6
CN1CCN(S(=O)(=O)c2cccc([N+](=O)[O-])c2)CC1	-4.0	4.0	7.1	38.6*	-34.8
CC[n+]1c(/C=C/C=C/N(C(C)=O)c2ccccc2)sc2ccccc21	-57.4	57.4*	2.7	12.1	-8.9
COC(=O)c1ccc(O)c(Sc2cc(C(=O)OC)ccc2O)c1	14.5	-14.5	6.7	1.1	1.7
COc1ccc(C)cc1NC(=O)C(CCS(C)(=O)=O)NC(C)=O (centres undefined)	-4.8	4.8	-3.2	.	.
O=C(OCc1ccccc1)/C(=C/c1ccc(Cl)cc1)NC(=O)c1ccccc1Cl	40.0*	-40.0	-68.7	-16.7	18.6
CS(=O)(=O)c1cc([N+](=O)[O-])c(Sc2nc3ccccc3[nH]2)c([N+](=O)[O-])c1	-15.2	15.2	-10.5	22.2	-24.7
O=C(CSc1nnc(CNc2cccc(C(F)(F)F)c2)n1Cc1ccco1)NCc1ccco1	68.8*	-68.8	-38.0	-5.3	8.1
CCn1c(SCC(=O)NCc2ccco2)nc2c1c(=O)n(C)c(=O)n2C	17.7	-17.7	-7.0	2.0	-4.0
O=C1c2ccccc2CN1CCNS(=O)(=O)c1ccc(Cl)cc1	-98.4	98.4*	92.0*	-9.3	8.2
COc1ccccc1NC(=O)CSc1nnc(-c2ccoc2C)n1CC1CCCO1 (centres undefined)	13.0	-13.0	0.0	-8.0	6.6
COc1ccccc1C1C(C(C)=O)=C(C)N=c2s/c(=C\c3cc(OC)c(OC)c(OC)c3)c(=O)n21 (centres undefined)	-98.3	98.3*	83.7*	-3.9	1.5
Cn1c(=O)oc2cc(S(=O)(=O)N3CCCC(C(=O)NCCN4CCOCC4)C3)ccc21 (centres undefined)	5.6	-5.6	-11.0	-1.1	4.5
CC(=O)N1C(C(=O)O)CSC1c1cccc(C)c1 (centres undefined)	-35.7	35.7*	2.7	4.2	-2.7
CCN(CC)S(=O)(=O)c1cccc(-c2nnc(SC(C)C(=O)NCCC3=CCCCC3)o2)c1 (centres undefined)	.	-5.2	.	-84.4	84.6*
COC(=O)c1ccc2nc(C(F)(F)F)[nH]c2c1	-5.9	5.9	-0.5	14.9	-15.1
Cc1nn(Cc2ccccc2Cl)c(C)c1NC(=O)c1nc2ncccn2n1	16.0	-16.0	10.9	-8.4	9.7
COc1ccc(S(=O)(=O)N2CCCC(C(=O)NCc3ccncc3)C2)cc1 (centres undefined)	-5.5	5.5	-10.3	-3.6	3.2
CCCOc1cccc(/C=N/NC(=O)c2csc(C)c2C)c1	-6.5	6.5	19.1	-86.2	86.4*
O=C(c1oc(=O)c2ccccc2c1-c1ccccc1)N1CCN(C2CCCCC2)CC1	26.7	-26.7	-55.3	-14.4	15.9
COc1ccc(-c2cn3ccc4ccccc4c3n2)cc1	40.4*	-40.4	-24.4	1.1	-1.2
COc1ccc2c3c(cccc13)NN=C2C	-30.4	30.4*	29.2	-9.5	10.7
O=C(c1cccs1)N1CCN(S(=O)(=O)N2CCCCC2)CC1	-6.7	6.7	92.4*	-9.2	8.6
